Bioassay records deposited in PubChem by National Center for Advancing Translational Sciences (NCATS).
Tau fibril ThT – blocks human tau fibril formation measured by thioflavin T. P10636. recombinant tau K18 P301L, heparin-induced fibrillization, ThT fluorescence. Potency, µM (titrated, usually from 57.4 µM), for inactives: at the top dose activity, negative = inhibition, hits mostly inhibitors. 270,000 compounds, 2.1% hits. AID 1460; further: nearly all actives have a fitted effect of over 55% in size
Target sequence (P10636 561-689 P618L limits assumed): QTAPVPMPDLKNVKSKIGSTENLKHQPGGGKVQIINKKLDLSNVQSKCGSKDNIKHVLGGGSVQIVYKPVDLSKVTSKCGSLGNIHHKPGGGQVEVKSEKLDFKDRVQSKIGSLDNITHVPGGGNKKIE
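Tau K18 P301L fragment (15 uM unlabeled plus 0.24 uM Alexa 594-labeled) in 100 mM sodium acetate pH 7 with compound, fibrillization induced by 20 uM heparin for 6 hr at 37 C. Thioflavin T (30 uM) added, fluorescence read after 1 hr (ex 450, em 510 nm).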
NPSR antag – antagonists of human neuropeptide S receptor cAMP signaling. Q6W5P4. CHO-NPSR cells, cAMP TR-FRET, antagonist mode. Potency, µM (titrated, usually from 38.3 µM), for inactives: at the top dose activity change, negative = inhibition, most hits filed as inhibitors. 220,000 compounds, 1% hits. AID 1461; further: nearly all actives have a fitted effect of over 50% in size
Target sequence (Q6W5P4 whole entry, looked up): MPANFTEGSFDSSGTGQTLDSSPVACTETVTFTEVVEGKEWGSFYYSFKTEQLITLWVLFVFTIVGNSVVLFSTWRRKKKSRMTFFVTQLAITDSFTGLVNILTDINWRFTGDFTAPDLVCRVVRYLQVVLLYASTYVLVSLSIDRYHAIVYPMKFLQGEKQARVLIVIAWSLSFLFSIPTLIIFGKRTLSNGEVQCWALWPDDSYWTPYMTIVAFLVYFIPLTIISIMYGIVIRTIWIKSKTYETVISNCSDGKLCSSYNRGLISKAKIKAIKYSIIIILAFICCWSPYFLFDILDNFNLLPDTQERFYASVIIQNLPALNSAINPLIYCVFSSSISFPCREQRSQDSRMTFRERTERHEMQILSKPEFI
Tau fluor cs – counter-screen for tau fibril formation inhibitors | tau K18 P301L Alexa594 fluorescence, heparin fibrillization | Potency, µM (top dose mostly 57.7 µM), for inactives: at the top dose activity change, negative = decrease | 280,000 compounds, 0.93% hits; further: nearly all actives have a fitted effect of over 55% in size
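Human tau K18 P301L (15 uM unlabeled, 0.24 uM Alexa 594-labeled) in 100 mM sodium acetate pH 7 with 20 uM heparin, 6 hr at 37 C. ThT 30 uM added, 1 hr ambient; Alexa 594 FP and total fluorescence read at 555/632 nm.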
Tau FP inhib – inhibitors of human tau fibril formation | K18 P301L tau heparin fibrillization, Alexa594 FP, 6 h | Potency, µM (titrated, usually from 57.7 µM), for the others: at the highest dose activity, negative = inhibition, usual class: inhibitors | 280,000 compounds, 0.39% hits; further: nearly all actives have a fitted effect of over 55% in size
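K18 P301L tau (15 uM unlabeled/0.24 uM Alexa 594-labeled, final) + compound + heparin 20 uM final; 100 mM NaOAc pH 7; 6 hr 37 C; ThT 30 uM final added, 1 hr RT; FP ex 555/em 632 nm.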
KinaseGlo FLuc – Kinase-Glo luciferase inhibition (counter-screen); Q27757; Kinase-Glo luciferase, ATP luminescence, 8 min; Potency, µM (highest dose often 38.3 µM), for inactives: at the top dose activity change, negative = inhibition, hits mostly inhibitors; 200,000 compounds, 0.28% hits; further: nearly all actives have a fitted effect of over 60% in size
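Compounds were added to a substrate mix at pH 7.2 (50 mM imidazole, 10 uM ATP, within the enzyme's linear range), followed by Kinase-Glo detection reagent; luminescence was measured after 8 minutes at ambient temperature.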
* hit, by the source's call; u = inconclusive; x = not tested or not shown; [ ] = dose if it differs, or a comment. The list is not random: actives were taken first. Their share in the collection is about 3.3%. The call rests on the fitted dose curve; in most records, active means well fitted curve in the direction sought with a large enough effect; inconclusive means small, poorly fitted or top-dose-only effect, or another doubt; inactive means no such curve, though single readings can be large; an effect the other way counts as inactive or inconclusive. On the % scale 0 is the no-effect control and ±100 the full control effect; potency means the concentration at half of the fitted maximal effect.

SMILES	Tau fibril ThT	NPSR antag	Tau fluor cs	Tau FP inhib	KinaseGlo FLuc
Cc1ccc2nc(-c3cccc(N)c3)[nH]c2c1	u	-3.4%[46.1 µM]	-19.2%	u	10µM*
CCOC(=O)c1c(N)sc(C(=O)OC)c1C	u	7.0%	-14.8%	-2.4%	5.5%
CC(=O)N1CCOc2cc(S(=O)(=O)Nc3cccc(C(F)(F)F)c3)c(Cl)cc21	-12.3%	x	-15.9%	-9.8%	x
Cc1nc(N2CCOCC2)c2c(C(=O)N3CCN(c4cc(Cl)ccc4C)CC3)c(C)oc2n1	-10.4%	x	0.0%	4.7%	x
COc1ccc(NC(=O)/C(C#N)=C\C=C\c2ccco2)cc1	2.51µM*	2.2%[46.1 µM]	-9.2%	12.8%	-2.7%
CCCCNc1ncnc2c1nnn2C	2.7%	x	8.4%	0.5%	x
Cc1noc(NS(=O)(=O)c2ccc(N/C=C\C(=O)c3ccc(Br)cc3)cc2)c1C	12.6µM*	u	-24.7%	-2.2%	0.9%
C=CCNC(=S)Nc1ccc(C)c(S(=O)(=O)N2CCCCC2)c1	11.4%	-2.2%	-20.0%	-14.7%	1.6%
Cc1cc(C(=O)COC(=O)c2ccccc2Br)c(C)n1CC1CCCO1 (stereo unspecified)	-16.2%	-35.2%	-24.1%	6.0%	x
COC(=O)C1=C(C)N=C2SC(C#N)=C(N)N2C1c1cc(OC)c(OC)c(OC)c1 (stereo unspecified)	-17.2%	u	-9.4%	2.0%	x
Cc1cccc(C2=NN(c3ccccc3)[C@H](CO)[C@H]2c2ccc(F)cc2)c1	u	x	31.6µM*[quencher]	u	2.0%[39.9 µM]
CCOc1cc(/C=C2\SC(=S)N(N3CCOCC3)C2=O)ccc1O	0.6%	13.7%	0.1%	1.1%	x
COc1ccccc1NC(=O)CN1CCN(CC(=O)Nc2ccc(Cl)c(C(F)(F)F)c2)CC1	-5.8%	u	-24.0%	-7.1%	-5.4%
O=C(CSc1nc2ncc(Br)cc2[nH]1)c1ccc([N+](=O)[O-])cc1	28.2µM*	-19.0%	u	u	0.1%
COc1cccc(CC(=O)N2CCc3nc(-c4ccc(OC)cc4C)c4c(c3C2)CO[C@@H](c2ccccc2)C4)c1	4.6%[11.5 µM]	x	-1.5%[11.6 µM]	-4.5%[11.6 µM]	-3.6%[7.66 µM]
COc1ccc(N=C2NC(=O)/C(=C/c3ccc(O)c(OC)c3)S2)cc1	3.55µM*	-19.6%	u	4.5%	4.9%
COc1cc(/C=C2/SC(=Nc3ccc(O)cc3)NC2=O)cc(OC)c1O	u	15.6%	-1.3%	14.9%	0.3%
COc1ccc(/C=C/C(=O)c2ccc(OC)cc2OC)cc1	u	-5.4%	-19.9%	10.5%	x
CC(O)C(NS(=O)(=O)c1ccc(Cl)cc1)C(=O)OCC(=O)c1c[nH]c2ccccc12 (stereo unspecified)	1.1%	-15.7%	-15.2%	-6.7%	2.0%
COc1ccc(Nc2c(-c3ccc(Cl)cc3)nc3cnccn23)cc1OC	u	x	u	8.4%	x
COc1ccc(NC(=O)c2ccc(-c3ccc([N+](=O)[O-])cc3)o2)cc1	1.26µM*	-3.2%	u	12.0%	10.8%
CCC(=O)OCCNc1cc(SCCC(=O)OC)c2nonc2c1[N+](=O)[O-]	7.94µM*	-3.6%[46.1 µM]	u	u	0.1%
Cc1ccc(-c2nc(N=Nc3ccc(O)cc3)n[nH]2)cc1	2.51µM*	-21.8%	-27.4%	-1.9%	-1.2%
CN(C)/C=C1/C(=O)N(c2ccc([N+](=O)[O-])cc2)N=C1c1ccccc1	22.4µM*	-32.3%	u	-11.0%	-2.7%
O=C(CNc1ccc2ccccc2c1)N/N=C/c1cc2ccccc2nc1Cl	u	-19.6%	12.6µM*[quencher]	-1.2%	4.9%
SMILES	Tau fibril ThT	NPSR antag	Tau fluor cs	Tau FP inhib	KinaseGlo FLuc
COc1cccc(C(c2sc3nc(-c4ccco4)nn3c2O)N2CCN(c3ccccc3F)CC2)c1 (stereo unspecified)	-13.1%	x	-28.1%	-10.0%	x
Cc1[nH]n(C(N)=S)c(=O)c1N=Nc1ccc(S(=O)(=O)N2CCCCCC2)cc1	25.1µM*	-15.4%[46.1 µM]	-25.6%	6.7%	-6.8%
CCN(CC)c1nc2c3c(nc4c(c3c1C#N)CC(=O)N4c1ccc(Cl)cc1)NC(C)=N2	15.8µM*	-18.2%[46.1 µM]	u	u	x
N=C1/C(=C/c2ccc(-c3cccc(C(=O)O)c3)o2)C(=O)N=C2SC=C(c3ccccc3)N12	4.47µM*	-32.7%	-7.5%	14.8%	-0.9%
Cc1nc(NC(=O)c2ccccc2)sc1-c1csc(NCc2ccccc2)n1	u	u	12.6µM*[quencher]	u	-10.6%
CC(=O)Oc1cc2c3c(c1)/C(=C1/SC(=S)NC1=O)C(=O)N3C(C)(C)C=C2C	7.08µM*	u	7.08µM*[quencher]	u	x
COc1ccc(Nc2cc(C(=O)NCCCN3CCN(C)CC3)c3ccccc3n2)c(OC)c1	u	-29.4%[46.1 µM]	-27.0%	12.3%	-6.1%
CCCSc1nnc(NC(=O)c2sc3nc(-c4cccs4)ccc3c2N)s1	7.94µM*	11.3%[46.1 µM]	u	-3.8%	1.6%
CC(=O)NN1C(=O)/C(=C\c2ccc(O)cc2)SC1=S	u	1.6%	-13.1%	-2.9%	-3.0%
CC1CCCN(c2ccc(/C=C(\C#N)c3nn(-c4ccccc4)c(N)c3C#N)cc2[N+](=O)[O-])C1 (stereo unspecified)	14.1µM*	-18.5%[46.1 µM]	u	-4.4%	-6.7%
CCN(C(=O)Cn1nc(Cc2ccncc2)c2ccccc2c1=O)c1ccc(OC)cc1	-9.0%	x	-8.0%	-6.1%	x
O=C(O)COc1ccccc1/C=N/Nc1ccc(S(=O)(=O)Nc2ccc(Cl)cc2)cc1[N+](=O)[O-]	14.1µM*	-9.8%	u	u	0.0%
O=CN/C=C/c1cc(F)cc(F)c1F	-0.7%	x	-2.3%	-3.2%	-0.3%
COc1ccc(/C=C2\CCC/C(=C\C=N\N(C)C)C2=O)cc1	2.51µM*	-6.8%	-29.2%	0.2%	-0.2%
COC(=O)/C(=C1/OC(=O)C(c2ccccc2)=C1O)c1ccccc1	u	x	-9.1%	0.4%	0.3%
O=C(NCc1ccco1)c1cccc(Nc2nc3ccc(Br)cc3[nH]2)c1	28.2µM*	-12.4%[46.1 µM]	10µM*[quencher]	u	7.6%
Cc1ccc(Cn2c(C)c3cnn(CC(=O)O)c(=O)c3c2C)cc1	3.7%	x	-0.4%	-2.9%	x
COC(=O)N1CCC2(CCN(C(=O)NC(C)C)CC2)CC1	x	x	x	x	1.3%
O=C(O)c1ccc2c(c1)C1C=CCC1C(c1ccncc1)N2 (stereo unspecified)	25.1µM*	-8.2%	u	u	x
COc1ccc(NC(=O)Nc2cccc([N+](=O)[O-])c2)cc1Cl	15.8µM*	-26.0%	14.1µM*[quencher]	u	5.5%
